# High-throughput results deposited in PubChem BioAssay by National Center for Advancing Translational Sciences (NCATS).
# An excerpt weighted towards active compounds, which were near 2.4% of everything screened.
# Pol iota inh – DNA polymerase iota (human) inhibition. Q9UNA4. Pol iota fluorescent replication assay, 10 min. Potency, µM (highest dose often 115 µM), without a hit: at the highest dose activity, negative = inhibition, most hits filed as inhibitors. 390,000 compounds, 1% hits
#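 Fluorescent replication assay read twice, at 0 min and 10 min after adding 50 nM (final) substrate. Enzyme (10 nM) and compounds were first incubated 15 min at room temperature; enzyme-free buffer wells were negative controls.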
# Pol kappa inh – blocks human DNA polymerase kappa activity; Potency, µM (series often up to 107 µM), for inactives: top-dose activity, negative = inhibition, hits mostly inhibitors; purified Pol kappa, fluorescent DNA synthesis assay, 10 min; 400,000 compounds, 0.53% hits; also: % is scaled to controls: 0 for no effect and ±100 for the full control effect
#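 10 nM Pol kappa preincubated 15 min at room temperature with compounds, then reaction started with substrate at 50 nM final. Fluorescence read kinetically at 0 and 10 min; buffer-only wells served as negative control.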
# Tb PGK inh – inhibitors of T. brucei phosphoglycerate kinase; PGK/GAPDH coupled, Kinase-Glo luminescence, 60 min; Potency, µM (highest dose often 57.5 µM), for inactives: top-dose activity change, negative = inhibition, hits mostly inhibitors; 380,000 compounds, 0.043% hits; AID 602233; also: % is scaled to controls: 0 for no effect and ±100 for the full control effect; nearly all actives have a fitted effect of over 60% in size
#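 Recombinant glycosomal PGK reaction used 1,3-bisphosphoglycerate generated in-well by GAPDH (100nM final) in 100mM TEA pH 7.6, 5mM MgCl2, 0.01% Tween-20. After 60 minutes at room temperature, ATP was read by Kinase-Glo Plus luminescence end-point.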
# POLB inh – blocks human DNA polymerase beta activity. Pol beta primer extension/strand displacement, fluorescence kinetic. 340,000 compounds, 1.3% hits. P06746. Potency, µM (titrated, usually from 114 µM), inactives show at the top dose activity change, negative = inhibition, most hits filed as inhibitors; also: % is scaled to controls: 0 for no effect and ±100 for the full control effect
#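 Kinetic readout of DNA synthesis with strand displacement by Pol beta. Compound and 10 nM enzyme sit 15 min at room temperature; 50 nM substrate starts the reaction, read immediately and at 10 min.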
# POLH inh – inhibitors of human DNA polymerase eta; Q9Y253; recombinant Pol eta, fluorescent DNA replication assay; Potency, µM (highest dose often 114 µM), without a hit: at the highest dose activity change, negative = inhibition, actives largely listed as inhibitors; 390,000 compounds, 1.2% hits; AID 588591; also: % is scaled to controls: 0 for no effect and ±100 for the full control effect
# Target sequence (Q9Y253 whole entry, looked up): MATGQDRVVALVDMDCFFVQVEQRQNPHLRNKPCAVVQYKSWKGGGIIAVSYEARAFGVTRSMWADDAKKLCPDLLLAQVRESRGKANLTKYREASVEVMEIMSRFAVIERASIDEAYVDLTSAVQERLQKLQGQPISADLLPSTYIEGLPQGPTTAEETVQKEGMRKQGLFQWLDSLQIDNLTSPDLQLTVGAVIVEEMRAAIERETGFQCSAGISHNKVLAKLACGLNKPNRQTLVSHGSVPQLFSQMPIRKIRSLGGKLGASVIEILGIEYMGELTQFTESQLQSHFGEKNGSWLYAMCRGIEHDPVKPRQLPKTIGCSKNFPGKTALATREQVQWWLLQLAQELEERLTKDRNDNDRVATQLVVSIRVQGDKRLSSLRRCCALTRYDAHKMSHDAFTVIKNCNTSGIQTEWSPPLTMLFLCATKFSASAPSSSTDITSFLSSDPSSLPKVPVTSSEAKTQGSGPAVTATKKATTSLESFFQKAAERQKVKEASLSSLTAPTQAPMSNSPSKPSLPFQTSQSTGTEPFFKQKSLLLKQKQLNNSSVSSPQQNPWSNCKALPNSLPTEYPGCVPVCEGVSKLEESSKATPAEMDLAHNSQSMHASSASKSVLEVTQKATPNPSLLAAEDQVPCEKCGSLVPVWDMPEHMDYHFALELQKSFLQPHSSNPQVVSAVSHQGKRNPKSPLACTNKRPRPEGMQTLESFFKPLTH
#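 Pol eta (10 nM) was preincubated with compounds for 15 min at room temperature, after which fluorescent replication substrate (50 nM final) was added to start the reaction. Fluorescence was read kinetically at 0 and 10 min.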
# FEN1 inh – inhibitors of human flap endonuclease 1 | 390,000 compounds, 0.35% hits | Recombinant FEN1 flap cleavage, fluorescence, 15 min | Potency, µM (titrated, usually from 114 µM), for inactives: at the highest dose activity change, negative = inhibition, usual class: inhibitors | P39748; also: % is scaled to controls: 0 for no effect and ±100 for the full control effect; nearly all actives have a fitted effect of over 65% in size
#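 Steps: FEN1 (10 nM) dispensed; compound added by pin tool; 15 min at room temperature; substrate added to 50 nM final; reads at 0 min and 15 min; data normalized and fitted (four-parameter Hill).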
# Numbers without * were called inactive; i = inactive; ? = inconclusive; · = not tested or not shown; ! = a repeat was not active; [ ] = another dose, or the depositor's remark. Calls follow the shape of the dose curve; as a rule, active = well fitted curve in the direction sought with a large enough effect; inconclusive = small, poorly fitted or top-dose-only effect, or another doubt; inactive = no such curve, though single readings can be large; an effect the other way counts as inactive or inconclusive. Potency is read from the fitted curve at half-maximal effect.
SMILES,Pol iota inh,Pol kappa inh,Tb PGK inh,POLB inh,POLH inh,FEN1 inh
Cn1cccc1-c1cc(C(=O)N/N=C/C=C/c2ccccc2)[nH]n1,?,?,1%,10µM*,-5%,-22%
CCOc1ccc(OCC)c(NC(=O)C2CCCN(S(=O)(=O)c3cc(Br)cc4c3N(C(=O)CC)CC4)C2)c1 (configuration not stated),89µM*,-24%,-14%,0%,-4%,-7%
CC(=O)c1ccc(NC(=S)NC(=O)/C=C/c2ccccc2)cc1,30%,-8%,-8%,-22%,-21%,-2%
COc1ccc(C2=Nn3c(nnc3-c3ccccc3F)SC2)cc1OC1CCCC1,-10%,50µM*,-1%,·,-15%,?
O=C1c2ccccc2NC(c2cc(Br)c3c(c2)OCO3)N1Cc1ccco1 (configuration not stated),-11%,-7%,·,·,·,0%
CC(=O)OCC1=C(C(=O)OC(C)(C)C)N2C(=O)[C@@H](NC(=O)Cc3ccccc3)[C@H]2SC1,32µM*,?,-1%,·,?,?
O=C1CC(C(=O)Nc2ccc(C(=O)O)cc2)C(c2ccccc2)O1 (configuration not stated),0%,-7%,3%,21%,-6%,-9%
Cc1ccc(-c2ccc(C(=O)O)o2)cc1Cl,17%,-17%,i,-1%,-3%,-3%
CCc1ccc(NC(=O)Cn2nnc(C(=O)NCCc3ccccc3)c2N)cc1,-11%,-11%,-6%,-1%,-19%,15%
C[C@@H](NC(=O)/C(C#N)=C/c1ccc(O)c(O)c1)c1ccccc1,?,?,-13%,10%[57.1 µM],14µM*!,?
COc1ccc(Cl)cc1NC(=O)CCn1nc(C)cc1C,?,-29%,-14%,32µM*,-15%,-3%
COc1cc(NC(=O)COc2ccccc2Cl)ccc1NC(=O)c1cccs1,50µM*,-2%,-3%,7%,0%,9%
CC(=O)C1=C(O)C(=O)N(Cc2ccccc2)C1c1ccc(Cl)cc1 (configuration not stated),-6%,-5%,1%,10%,7%,?
CC(=O)Nc1ccc(C2Nc3c(C)cc(C)cc3-c3cc(C)nn32)cc1 (configuration not stated),33%,-12%,-5%,5%,-25%,2%
O=C(C[n+]1ccc(C(=O)N/N=C/c2ccc(O)cc2)cc1)c1ccccc1,38%,-13%,7%,56µM*,?,-3%
COc1ccc(N=C2NC(=O)/C(=C/c3ccco3)S2)cc1,?,-20%,-5%,?,-13%,-6%
O=c1/c(=C\c2cccnc2)sc2nc3ccccc3n12,-9%,-2%,i,-1%,-11%,-3%
COc1cccc(C(=O)N2c3nc(-c4ccco4)nn3C3(CCCCC3)[C@@H]3CCCC[C@@H]32)c1,11%,3%,-9%,0%,-18%,-2%
O=C1CC(SC(=S)C2CCCC2=O)C(=O)N1 (configuration not stated),·,·,?,·,7.1µM*,·
O/N=C(/C[n+]1ccsc1)c1ccc(I)cc1,19%,-2%,·,·,·,-14%
Cc1nn(Cc2ccc(Cl)cc2)c(C)c1NC(=O)CCCn1nc([N+](=O)[O-])c(Cl)c1C,11%,-17%,-4%,89µM*,0%,-5%
COc1cccc(CNC(=O)c2ccc(NC(=O)N3CCCCc4ccccc43)cc2)c1,3%,3%,-6%,1%,1%,2%
Cc1cc2c(C)nc(N/N=C/c3ccc([N+](=O)[O-])cc3)nc2o1,35µM*,-13%,0%,-19%,?,-11%
CCOC(=O)CCN(c1ccccc1)S(=O)(=O)c1cc(-c2cc(C)no2)ccc1C,0%,-9%,i,2%,-22%,-6%
Oc1cccc(/C=N/N=C/c2cccc(O)c2O)c1O,?,11µM*,-20%,0.32µM*,2.8µM*,-19%
CN(CC(=O)Nc1cccc(F)c1)C(=O)c1ccc(COc2ccccc2)cc1,79µM*,1%,-8%,·,-16%,-1%
CC(C(=O)NC1C(=O)N2C(C(=O)O)=C(CSc3nnnn3C)CSC12)n1cc(Cl)cn1 (configuration not stated),?,-17%,-9%,?,35µM*,-6%
